# Test system: Pectobacterium parmentieri SCC3193
# Assay: DuctApe activity index (growth/respiration on compound as sole nutrient source, blank-subtracted) (activity index (0-3)); higher = stronger utilization of the compound, active = 3 or more
# Conditions: nutrient role (plate category): carbon
# Description: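 Biolog Phenotype Microarray plates PM1, PM2A (carbon), PM3 (nitrogen) and PM4 (phosphorus/sulfur) inoculated with P. parmentieri SCC3193 in M9-C minimal salts medium with Biolog dye A, and read in the OmniLog for 46 h. Each well was tested in triplicate and the experiment was run twice. DuctApe computed a blank-subtracted activity index (AV, 0-3) from the mean curves; growth is positive at AV >= 3 and negative at AV <= 2.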
row,SMILES,DuctApe activity index
1,C[C@@H]1OC(O)[C@H](O)[C@H](O)[C@H]1O (stereo partly drawn) [L-Rhamnose],3 (active)
2,OC[C@H]1O[C@@H](Oc2ccc(O)cc2)[C@H](O)[C@@H](O)[C@@H]1O [Arbutin],3 (active)
3,CO[C@@H]1O[C@H](CO)[C@H](O)[C@H](O)[C@H]1O [b-Methyl-D-Galactoside],2 (inactive)
4,O=C(O)[C@H](O)[C@@H](O)C(=O)O [L-Tartaric acid],0 (inactive)
5,O=C(CO)CO [Dihydroxyacetone],1 (inactive)
6,CCC(=O)O [Propionic acid],0 (inactive)
7,CC(=O)CC(=O)O [Acetoacetic acid],0 (inactive)
8,NCC(=O)N[C@@H](CC(=O)O)C(=O)O,0 (inactive)
9,CO[C@@H]1OC[C@@H](O)[C@H](O)[C@H]1O [b-Methyl-D-Xyloside],0 (inactive)
10,CC[C@H](O)C(=O)O [a-Hydroxybutyric acid],0 (inactive)
11,OC[C@@H](O)[C@@H](O)CO [i-Erythritol],0 (inactive)
12,OC[C@H]1OC(O)[C@H](O)[C@@H](O)[C@H]1O (stereo partly drawn) [D-Galactose],3 (active)
13,OC[C@H]1O[C@@H](O[C@@H]2[C@@H](CO)OC(O)(CO)[C@H]2O)[C@H](O)[C@@H](O)[C@H]1O (mixture of isomers) [Lactulose],3 (active)
14,OC[C@@H](O)[C@@H](O)[C@H](O)[C@@H](O)CO [D-Sorbitol],0 (inactive)
15,O=C[C@@H](O)[C@H](O[C@@H]1O[C@H](CO)[C@H](O)[C@H](O)[C@H]1O)[C@H](O)CO [3-O-b-D-Galactopyranosyl-D-Arabinose],1 (inactive)
16,C[C@@H](O)CC(=O)O [b-Hydroxybutyric acid],0 (inactive)
17,OC[C@@H]1OC(O)[C@@H](O)[C@H](O)[C@H]1O (stereo partly drawn) [L-Glucose],0 (inactive)
18,OC[C@@H](O)[C@@H](O)[C@H](O)[C@H](O)CO [D-Mannitol],3 (active)

# Same assay, conditions: nutrient role (plate category): nitrogen
row,SMILES,DuctApe activity index
1,Nc1ccn([C@@H]2O[C@H](CO)[C@@H](O)[C@H]2O)c(=O)n1 [Cytidine],3 (active)
2,CCC(N)C(=O)O (racemic) [DL-a-Amino-N-Butyric acid],1 (inactive)
3,NCCN [Ethylenediamine],0 (inactive)
4,N[C@@H](Cc1ccc(O)cc1)C(=O)O [L-Tyrosine],0 (inactive)
5,CCCCN [N-Butylamine],0 (inactive)
6,NCC(=O)N[C@@H](CC(N)=O)C(=O)O,1 (inactive)
7,Nc1nc2c(ncn2[C@@H]2O[C@H](CO)[C@@H](O)[C@H]2O)c(=O)[nH]1 [Guanosine],0 (inactive)
8,C[C@H](N)C(=O)N[C@@H](CCC(=O)O)C(=O)O,1 (inactive)

# Same assay, conditions: nutrient role (plate category): phosphate & sulphur
row,SMILES,DuctApe activity index
1,Nc1ccn([C@@H]2O[C@H](CO)[C@@H](O)[C@H]2OP(=O)(O)O)c(=O)n1 [Cytidine 2`-Monophosphate],3 (active)
2,C[C@@H](OP(=O)(O)O)[C@H](N)C(=O)O [O-Phospho-L-Threonine],2 (inactive)
3,C[S+]([O-])CC[C@H](N)C(=O)O (stereo partly drawn) [L-Methionine Sulfoxide],1 (inactive)
4,Cc1cn([C@H]2C[C@H](O)[C@@H](COP(=O)(O)O)O2)c(=O)[nH]c1=O [Thymidine 5`-Monophosphate],2 (inactive)
5,C[C@H](CCC(=O)NCCS(=O)(=O)O)[C@H]1CC[C@H]2[C@@H]3[C@H](O)C[C@@H]4C[C@H](O)CC[C@]4(C)[C@H]3C[C@H](O)[C@]12C [Taurocholic acid],2 (inactive)
6,O=C(O)CP(=O)(O)O [Phosphono Acetic acid],0 (inactive)
7,O=S(=O)(O)CCO [2-Hydroxyethane Sulfonic acid],1 (inactive)
8,CSC[C@H](N)C(=O)O [S-Methyl-L-Cysteine],1 (inactive)
9,C=C(OP(=O)(O)O)C(=O)O [Phosphoenol Pyruvate],2 (inactive)
10,Nc1ncnc2c1ncn2[C@@H]1O[C@H](COP(=O)(O)O)[C@@H](O)[C@H]1O [Adenosine 5`-Monophosphate],1 (inactive)
11,Nc1ncnc2c1ncn2[C@@H]1O[C@H](CO)[C@@H](O)[C@H]1OP(=O)(O)O [Adenosine 2`-Monophosphate],2 (inactive)
12,N[C@@H](CS)C(=O)NCC(=O)O,1 (inactive)
